In PubChem BioAssay (Tox21):
Inconclusive results are not listed. Active and inactive are the calls of the source. Unless noted, the call rests on the fitted dose curve; in most records, active means well fitted curve in the direction sought with a large enough effect in the repeat runs; inconclusive means weak or mixed curves; inactive means no such curve, though single readings can be large; an effect the other way counts as inactive or inconclusive.

Columns and labels:
[1] = target: Luciferin 4-monooxygenase (Photinus pyralis) (UniProt P08659); assay: qHTS assay to identify small molecule inhibitors of firefly luciferase (AID 1224835); further: nearly all actives have a fitted effect of over 25% in size; conditions: purified P. pyralis luciferase, luminescence inhibition; series mostly up to 115 µM
Summary of the method: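 Quantitative HTS format; KM concentrations of both substrates. Purified P. pyralis FLuc activity quantified from luminescence images.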

[2] = target: Nuclear receptor subfamily 1 group I member 3 (Homo sapiens) (UniProt Q14994); assay: qHTS assay to identify small molecule antagonists of the constitutive androstane receptor (CAR) signaling pathway (AID 1224838); conditions: HepG2-CYP2B6-hCAR luciferase, CITCO-stimulated, 24 h; series mostly up to 92.4 µM; further: nearly all actives have a fitted effect of over 40% in size
Summary of the method: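 HepG2 cells stably co-transfected with hCAR and a CYP2B6-2.2kb luciferase reporter were seeded 4 h before compound addition at 15 concentrations. Cells were stimulated with 50 nM CITCO (final) for 24 h at 37 C; luciferase luminescence was then read.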

[3] = target: Nuclear receptor subfamily 1 group I member 3 (Homo sapiens) (UniProt Q14994); assay: qHTS assay to identify small molecule agonists of the constitutive androstane receptor (CAR) signaling pathway (AID 1224839); conditions: HepG2 hCAR CYP2B6-luciferase, agonist mode, 24 h; series mostly up to 92.4 µM; further: nearly all actives have a fitted effect of over 15% in size; further: potency means the concentration at half of the fitted maximal effect;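 on activation: HepG2 cells stably carrying human CAR and a CYP2B6 luciferase reporter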
Summary of the method: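 In this screen, CAR-driven CYP2B6 promoter activity is measured by luminescence in HepG2-CYP2B6-hCAR cells after 24 h with test compounds and 0.75 uM PK11195 (final concentration).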

[4] = qHTS assay to identify small molecule antagonists of the estrogen related receptor signaling pathway with the pleiotropic PPARgamma coactivator (PGC) from Tox21 10K library (AID 1224841; call rule not given here; further: actives are mostly falling curves and most rising ones were filed inactive; nearly all actives have a fitted effect of over 50% in size; further: potency means the concentration at half of the fitted maximal effect); conditions: PGC/ERR reporter cell line, ONE-Glo luciferase, 18 h; series mostly up to 92.4 µM
Summary of the method: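 PGC/ERR reporter cells were seeded at 2,000 cells/well and held 6 hours at 37 C/5% CO2 before pin-tool addition of compounds in DMSO. After 18 hours at 37 C, One-Glo was added and luminescence read after 30 minutes at room temperature.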

[5] = qHTS assay to identify small molecule agonists of the estrogen related receptor signaling pathway with the pleiotropic PPARgamma coactivator (PGC) from Tox21 10K library (AID 1224842); conditions: PGC/ERR reporter cell line, luciferase ONE-Glo, 18 h; series mostly up to 92.4 µM; further: nearly all actives have a fitted effect of over 15% in size
Summary of the method: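 PGC/ERR reporter cells (NTP line) were seeded 2,000 per well, rested 6 h at 37 C/5% CO2, then pin-dosed with compounds in DMSO for 18 h at 37 C; luciferase read by One-Glo luminescence after 30 min at room temperature.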

[6] = target: Thyrotropin receptor (Homo sapiens) (UniProt P16473); assay: qHTS assay to identify small molecule agonists of the thyroid stimulating hormone receptor (TSHR) signaling pathway (AID 1224843; calls by dose curve; further: nearly all actives have a fitted effect of over 45% in size; further: potency means the concentration at half of the fitted maximal effect); conditions: TSHR-HEK293 cells, cAMP HTRF, agonist mode, 30 min; series mostly up to 92.4 µM
Summary of the method: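 Cell line HEK293 with TSHR; density 800/well. Exposure 30 min RT. Readout HTRF cAMP (cAMP-d2/anti-cAMP-cryptate), 1 h RT before reading.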

[7] = qHTS assay to identify small molecule agonists of the constitutive androstane receptor (CAR) signaling pathway - cell viability counter screen (AID 1224836); conditions: HepG2-CYP2B6-hCAR viability, CellTiter-Fluor, 23 h, PK11195 added to every well; series mostly up to 92.4 µM; further: nearly all actives have a fitted effect of over 45% in size
Summary of the method: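 Compound titrations (15 concentrations) went onto HepG2-CYP2B6-hCAR cells 4 h after seeding, alongside PK11195 at a final 0.75 uM; a 23 h, 37 C/5% CO2 incubation preceded CellTiter-Fluor viability measurement.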

[8] = qHTS assay to identify small molecule antagonists of the constitutive androstane receptor (CAR) signaling pathway - cell viability counter screen (AID 1224837); conditions: HepG2-CYP2B6-hCAR viability, CellTiter-Fluor, 23 h, co-treated with 50 nM CITCO; series mostly up to 92.4 µM; further: nearly all actives have a fitted effect of over 45% in size
Summary of the method: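 HepG2 cells stably expressing hCAR and a CYP2B6-2.2kb reporter were plated and pre-incubated 4 hr at 37 C/5% CO2, then given compounds at 15 concentrations plus 50 nM CITCO (final). After 23 hr, viability was read by CellTiter-Fluor fluorescence.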

[9] = qHTS assay to identify small molecule antagonists of the estrogen related receptor signaling pathway with the pleiotropic PPARgamma coactivator (PGC) from Tox21 10K library - cell viability counter screen (AID 1224840; active means well fitted cell-killing curve with a large enough effect in the repeat runs, not every such curve was filed as active; further: nearly all actives have a fitted effect of over 40% in size); conditions: PGC/ERR reporter cells viability, CellTiter-Fluor, 17.5 h; series mostly up to 92.4 µM
Summary of the method: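 PGC/ERR cells were seeded at 2,000 cells/well and left 6 hours at 37 C/5% CO2 before pin-tool addition of compounds in DMSO. After 17.5 hours at 37 C, CellTiter-Fluor was added and fluorescence read 30 minutes later.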
On the % scale 0 is the no-effect control and ±100 the full control effect.

Thyrotropin receptor (Homo sapiens), sequence (P16473 whole entry, looked up): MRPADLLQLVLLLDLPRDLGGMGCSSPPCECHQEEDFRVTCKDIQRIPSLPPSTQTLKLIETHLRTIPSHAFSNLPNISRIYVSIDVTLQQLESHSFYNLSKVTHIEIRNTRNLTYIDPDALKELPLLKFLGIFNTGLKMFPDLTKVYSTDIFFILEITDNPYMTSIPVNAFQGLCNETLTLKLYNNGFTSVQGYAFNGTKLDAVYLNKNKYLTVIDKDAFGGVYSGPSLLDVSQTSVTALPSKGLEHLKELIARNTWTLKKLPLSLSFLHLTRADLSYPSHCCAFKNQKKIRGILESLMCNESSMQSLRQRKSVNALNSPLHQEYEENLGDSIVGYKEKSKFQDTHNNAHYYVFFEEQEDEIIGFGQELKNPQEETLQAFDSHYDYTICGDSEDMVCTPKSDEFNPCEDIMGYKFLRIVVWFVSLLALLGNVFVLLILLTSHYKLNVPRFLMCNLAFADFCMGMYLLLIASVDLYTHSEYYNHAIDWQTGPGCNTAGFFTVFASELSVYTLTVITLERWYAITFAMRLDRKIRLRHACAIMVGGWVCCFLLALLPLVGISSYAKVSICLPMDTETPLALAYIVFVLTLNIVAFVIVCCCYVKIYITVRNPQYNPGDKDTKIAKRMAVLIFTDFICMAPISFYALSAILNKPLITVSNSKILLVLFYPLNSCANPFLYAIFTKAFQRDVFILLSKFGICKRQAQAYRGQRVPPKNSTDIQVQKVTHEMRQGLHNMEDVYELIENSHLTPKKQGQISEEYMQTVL
Luciferin 4-monooxygenase (Photinus pyralis), sequence (P08659 whole entry, looked up): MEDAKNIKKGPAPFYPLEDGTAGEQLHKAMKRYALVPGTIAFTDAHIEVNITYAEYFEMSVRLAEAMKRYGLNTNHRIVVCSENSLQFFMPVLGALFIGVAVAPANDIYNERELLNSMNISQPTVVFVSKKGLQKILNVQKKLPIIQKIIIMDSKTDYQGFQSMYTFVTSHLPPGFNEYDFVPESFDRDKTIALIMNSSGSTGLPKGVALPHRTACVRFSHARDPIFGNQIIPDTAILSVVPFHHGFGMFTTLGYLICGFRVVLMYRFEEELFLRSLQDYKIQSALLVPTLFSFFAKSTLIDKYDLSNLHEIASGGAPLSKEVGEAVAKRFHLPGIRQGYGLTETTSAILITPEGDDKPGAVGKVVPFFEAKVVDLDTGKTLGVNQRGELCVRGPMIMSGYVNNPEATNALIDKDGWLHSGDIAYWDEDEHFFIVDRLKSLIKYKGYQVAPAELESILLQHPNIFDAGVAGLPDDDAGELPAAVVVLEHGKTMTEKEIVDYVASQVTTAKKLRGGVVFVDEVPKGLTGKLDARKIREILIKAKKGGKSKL
Nuclear receptor subfamily 1 group I member 3 (Homo sapiens), sequence (Q14994 whole entry, looked up): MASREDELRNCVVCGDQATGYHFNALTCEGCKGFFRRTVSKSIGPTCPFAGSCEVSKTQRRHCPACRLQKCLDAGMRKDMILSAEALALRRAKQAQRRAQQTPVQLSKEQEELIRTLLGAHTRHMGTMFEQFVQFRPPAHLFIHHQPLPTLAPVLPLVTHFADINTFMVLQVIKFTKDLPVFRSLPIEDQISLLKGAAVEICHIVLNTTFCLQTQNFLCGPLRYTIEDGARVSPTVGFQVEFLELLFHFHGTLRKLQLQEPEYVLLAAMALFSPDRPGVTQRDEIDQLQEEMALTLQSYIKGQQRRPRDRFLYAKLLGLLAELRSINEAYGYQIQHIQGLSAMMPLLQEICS

CCC(C)(C)c1cc(-n2nc3ccccc3n2)c(O)c(C(C)(C)CC)c1
active: Potency [4] 49.3 µM
inactive: Potency [1] | Potency [2] | Potency [3] | outcome [5] | Potency [6]

Cc1cccc(C#N)c1
inactive: Potency [1] | Potency [7] | Potency [8] | Potency [2] | Potency [3] | Potency [9] | Potency [6]

CCC(Cl)[N+](=O)[O-] (configuration not stated)
inactive: Potency [1] | Potency [7] | Potency [8] | Potency [2] | Potency [3] | Potency [4] | outcome [5] | Potency [6]

O=[N+]([O-])c1cccc(O)c1
inactive: Potency [1] | Potency [7] | Potency [8] | Potency [2] | Potency [3] | Potency [9] | Potency [6]

CCC1(c2ccccc2)C(=O)NC(=O)NC1=O
inactive: Potency [1] | Potency [7] | Potency [8] | Potency [2] | Potency [3] | Potency [9] | Potency [6]

CCCCCCI
inactive: Potency [7] | Potency [8] | Potency [2] | Potency [3] | Potency [9] | outcome [5]

CCN(CC)CCOC(=O)C(C)(c1ccccc1)c1ccccc1
inactive: Potency [1] | Potency [7] | Potency [8] | Potency [2] | Potency [9] | Potency [4] | outcome [5] | Potency [6]

COc1ncc(F)c2nc(S(=O)(=O)Nc3c(F)cccc3F)nn12
inactive: Potency [1] | Potency [7] | Potency [8] | Potency [2] | Potency [3] | Potency [6]

CC1=C(C(=O)O)N2C(=O)[C@@H](N)[C@H]2SC1
inactive: activity change, negative = inhibition [1] -0.398% [at 23.6 µM] | viability change, negative = cytotoxic [7] 4.01% [at 19 µM] | activity change, negative = cytotoxicity [8] 0.992% [at 19 µM] | activity, negative = inhibition [2] 17.2% [at 19 µM] | activation [3] -1.84% [at 19 µM] | activity, negative = inhibition [4] 1.75% [at 19 µM] | activation [5] 0.483% [at 19 µM] | activation [6] 0.53% [at 19 µM]

N#Cc1ccncc1
inactive: Potency [1] | Potency [7] | Potency [8] | Potency [9] | Potency [4] | outcome [5]

N#CCBr
inactive: Potency [1] | Potency [7] | Potency [8] | Potency [3] | Potency [9] | Potency [4] | outcome [5] | Potency [6]

COc1cccc(C(=O)NN(C(=O)c2cc(C)cc(C)c2)C(C)(C)C)c1C
inactive: Potency [1] | Potency [2] | Potency [3] | Potency [9] | Potency [4] | outcome [5] | Potency [6]

O=[N+]([O-])c1ccc2c3c(cccc13)CC2
inactive: Potency [1] | Potency [7] | Potency [8] | Potency [6]

CC(C)CC(N(C)C)C1(c2ccc(Cl)cc2)CCC1 (configuration not stated)
inactive: Potency [1] | Potency [7] | Potency [8] | Potency [9] | Potency [4] | outcome [5] | Potency [6]

CCOC(=O)CP(=O)(OCC)OCC
inactive: Potency [1] | Potency [7] | Potency [8] | Potency [9] | Potency [4] | outcome [5] | Potency [6]

CCCCOP(=O)(O)OCCCC
inactive: Potency [1] | Potency [7] | Potency [8] | Potency [9] | Potency [6]

CCC(=O)C(CCN(C)C)(c1ccccc1)c1ccccc1
inactive: Potency [1] | Potency [7] | Potency [8] | Potency [3] | Potency [9]

Cc1ncsc1CCCl
inactive: Potency [1] | Potency [7] | Potency [8] | Potency [9] | Potency [6]

N#CC(Cl)(Cl)Cl
inactive: Potency [1] | Potency [7] | Potency [8] | Potency [3] | Potency [9]

CC(CC(C#N)(c1ccccc1)c1ccccc1)N(C)C (configuration not stated)
active: Potency [3] 27.2 µM
inactive: Potency [1] | Potency [8] | Potency [2] | Potency [9] | Potency [6]

CC1(C(=O)Nc2ccc(O)c(Cl)c2Cl)CCCCC1
inactive: Potency [1] | Potency [7] | Potency [8] | Potency [3] | Potency [9] | outcome [5]

C[N+](=O)[O-]
inactive: Potency [1] | Potency [7] | Potency [8] | Potency [9] | Potency [4] | outcome [5] | Potency [6]

CC(C)(C)NCC(O)c1cc(Cl)c(N)c(Cl)c1 (configuration not stated)
active: Potency [6] 2.1 nM
inactive: Potency [1] | Potency [9] | Potency [4] | outcome [5]

CC(C)NCC(O)c1ccc(N)c(C#N)c1 (configuration not stated)
active: Potency [6] 2.1 nM
inactive: Potency [1] | Potency [7] | Potency [8] | Potency [2] | Potency [9]

COc1ccc2c(c1OC)CN1CCc3cc4c(cc3C1C2)OCO4 (configuration not stated)
inactive: Potency [1] | Potency [7] | Potency [8] | Potency [9] | Potency [6]

CC1COC2(c3ccccc3Cl)c3cc(Cl)ccc3NC(=O)CN12 (configuration not stated)
inactive: Potency [1] | Potency [7] | Potency [8] | Potency [3] | Potency [9] | outcome [5] | Potency [6]
active: Potency [4] 21.1 µM

Nc1c(Br)cc([N+](=O)[O-])cc1[N+](=O)[O-]
inactive: Potency [1] | Potency [7] | Potency [8] | Potency [9] | Potency [4] | outcome [5] | Potency [6]
